In the library only some 21% were active in any assay of this set; here they are far more common.
HCV inh – qHTS Assay for Inhibitors of Hepatitis C Virus (HCV); Huh7.5.1 HCVcc-Cre infection, luciferase reporter, 44 h; Potency, µM (top dose mostly 41.8 µM), for the others: at the top dose activity change, negative = inhibition, actives largely listed as inhibitors; actives 3.4% (n = 340,000); also: potency is read from the fitted curve at half-maximal effect; % is scaled to controls: 0 for no effect and ±100 for the full control effect
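Luciferase read-out (15 sec integration) after a 15 min room-temperature substrate step quantifies HCVcc-Cre infection. Cells, 1,000 per well, had compound added 4 h post-plating, then virus at ~0.5 moi, and were cultured 44 h.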
Pf growth 48h – Primary qHTS for delayed death inhibitors of the malarial parasite plastid, 48 hour incubation; P. falciparum luciferase growth in erythrocytes, 48 h; Potency, µM (highest dose often 28.7 µM), for inactives: at the top dose activity change, negative = inhibition, usual class: inhibitors; actives 5.9% (n = 310,000); also: potency is read from the fitted curve at half-maximal effect; % is scaled to controls: 0 for no effect and ±100 for the full control effect
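Luciferase-expressing parasites in RBCs, 2% Hct / 0.1% parasitemia final; RPMI 1640 + 0.5% Albumax; 37 C, 5% CO2, one generation; luminescence read-out, lower signal = inhibition.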
Shiga toxin inh – A qHTS for Small Molecule Inhibitors of Shiga Toxin. Vero cells, Shiga toxin protein synthesis inhibition reporter. inhibition, % at 38.7 µM. actives 9.2% (n = 290,000); in the data active = inhibition mostly above about 28%, no sharp cut-off; inactive = mostly below about 43%; also: 0% is about no effect
Pf growth 96h – Primary qHTS for delayed death inhibitors of the malarial parasite plastid, 96 hour incubation | P. falciparum luciferase reporter growth, 96 h | Potency, µM (top dose mostly 28.7 µM), for inactives: top-dose activity change, negative = inhibition, actives largely listed as inhibitors | actives 6.9% (n = 320,000) | AID 504834, 2011; also: potency is read from the fitted curve at half-maximal effect; % is scaled to controls: 0 for no effect and ±100 for the full control effect
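Two-generation exposure (96 h) targets delayed-death phenotype. Reporter parasites carrying integrated firefly luciferase, in red cells at 2% hematocrit and 0.05% parasitemia final, kept at 37 C, 5% CO2; luminescence loss indicates inhibition.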
Cycloheximide cs – Cycloheximide Counterscreen for Small Molecule Inhibitors of Shiga Toxin | max response, % | actives 12% (n = 300,000) | cell reporter, cycloheximide protein synthesis inhibition counterscreen; in the data active = max response mostly above about 13%, no sharp cut-off; inactive = mostly below about 14%; also: read at 38.3 µM for the half of the compounds with a filed dose; 0% is about no effect
HCMV antiviral – qHTS Assay for inhibitors of the human cytomegalovirus (HCMV). activity change, negative = inhibition, % at 57.5 µM. actives 4.5% (n = 410,000). HFF cells, HCMV-luciferase reporter, 72 h; stronger effect = lower value. AID 1259415, 2018; in the data active = activity change below about -60%; inconclusive = no clear call, values can overlap the other calls; inactive = above about -39%; also: % is scaled to controls: 0 for no effect and ±100 for the full control effect
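Cell-based, HFFs, 1000 cells/well, 16 h 37C; cpds in DMSO + HCMV-luc, MOI 1 PFU/cell; 72 h 37C; OneGlo luminescence after 5 min RT; norm. to buffer vs Salinomycin 10uM.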
The depositor's hits bear a star; ? = inconclusive; · = no result given; + = active, no number; ! = a repeat was not active. Unless noted, calls follow the shape of the dose curve; as a rule, active = well fitted inhibition curve with a large enough effect; inconclusive = small, poorly fitted or top-dose-only effect, or another doubt; inactive = no such curve, though single readings can be large or run the other way.

SMILES	HCV inh	Pf growth 48h	Shiga toxin inh	Pf growth 96h	Cycloheximide cs	HCMV antiviral
CCCn1nnnc1NCc1ccc(SC)cc1	10%	?	·	1%	-2	1
O=C(NNC(=S)Nc1ccccc1)c1cccc(Br)c1	5%	·	33	109%	26*	-18
Cc1ccc(-n2c(Cc3cccn3C)nnc2SCC(=O)Nc2ccc3c(c2)OCO3)cc1	-20%	15µM*	-10	?	-4	-22
COc1cccc(NC(=O)CN(C)C(=O)c2cc3c(s2)CCCCC3)c1	-15%	-2%	·	-2%	·	0
O=C(c1cccnc1)N1CCCc2ccccc21	·	-4%	-6	6%	-7	10
CSC(=S)N/N=C/c1ccccc1	24%	?	27*	?	25*	-3
CC(=O)Nc1ccc(S(=O)(=O)Nc2nc3ccccc3nc2N2CCCCCC2)cc1	-6%	31%	-21	10%	-6	5
CC(C)(C)c1ccc(Oc2ccc(NC(=O)c3ccco3)cn2)cc1	7.9µM*	2.1µM*	27	8.3µM*	-3	-103*
Cc1ccc(CSc2nc3ccsc3c(=O)n2Cc2ccccn2)cc1	?	-14%	-5	24%	-4	-34
CCc1ccc(CNC(=O)CCc2c(C)nn(-c3ccc(N4CCCCC4)nn3)c2C)cc1	·	·	·	·	·	-11
COC(=O)C1=C(C)NC(=O)CC1c1cccc(Cl)c1Cl (stereo not drawn)	5%	5.2µM*	-9	?	-6	2
COc1ccc(CCNC(=O)c2cc(C(C)C)on2)cc1OC	-21%	3%	-2	41%	2	13
Nc1ccccc1C(=O)N=Nc1[nH]c(N)c2ccccc12	5%	105%	16*	?	44*	28
COCC(=O)Nc1cc(C(=O)Nc2ccccc2)ccc1Cl	·	65%	107*	191%	36*	61
COCCn1c(C)cc(C(=O)CSc2nnc(-c3cccnc3)n2-c2ccccc2F)c1C	10%	10µM*	19	-27%	-4	-27
O=C(Nc1cccc(S(=O)(=O)N2CCCCC2)c1)C1=NN(c2ccccc2)C(=O)CC1	6%	5.2µM*	·	6.6µM*	·	0
COc1cccc(CC(NC(C)=O)C(=O)NC2CCN(c3c(Cc4ccccc4)c(C)nc4ncnn34)CC2)c1OC (stereo not drawn)	?	5.9µM*	8	?	-3	46
O=C(CSc1n[nH]c(=O)n1-c1cccnc1)Nc1ccccc1	11%	-4%	33	29%	-2	-9
O=C(O)c1cccc(-c2ccc(/C=c3/sc4nc5ccccc5n4c3=O)o2)c1	14%	66%	70*	30%	44*	20
Cc1cc(C)c2nc(SCC#N)cc(C)c2c1	?	·	-10	-24%	-3	-16
CCCCN(CCCC)C(=O)CN(C)S(=O)(=O)c1ccc2c(c1)c(=O)n(C)c(=O)n2C	·	·	·	·	·	-31
COc1ccc(NC(=O)c2sc(SCc3ccccc3)nc2N)cc1	14%	-11%	24	-13%	22*	6
COc1ccc(C(=O)Nc2ccc(SC(F)F)cc2)cc1	?	313%	98*	193%	49*	42
COc1ccc([C@@H]2[C@@H](C(=O)N3CCOCC3)CC(=O)N2S(=O)(=O)c2ccc(F)cc2)cc1	·	·	·	·	·	4
CC1CCN(S(=O)(=O)c2cc(C(=O)N3CCN(c4ccccc4F)CC3)n(C)c2)CC1	·	·	·	·	·	8
SMILES	HCV inh	Pf growth 48h	Shiga toxin inh	Pf growth 96h	Cycloheximide cs	HCMV antiviral
Cn1c(=O)c(=O)n(C)c2cc(N3CCCC3)c(NS(=O)(=O)c3ccc(Cl)cc3)cc21	?	-3%	-9	29%	14	25
O=C(c1coc(=O)c(Br)c1)N1CCCc2ccccc21	-27%	14%	74*	?	40*	-75*
N#CCc1nn2c(-c3ccccc3)ccnc2c1C#N	-19%	?	-6	-20%	-2	-12
CCCCNC(=O)Cn1c(=O)cc(C)c2c(C)nn(-c3cccc(Cl)c3C)c21	·	·	·	·	·	15
COc1cc(-c2nnc(SCCOc3ccc(C)c(Cl)c3)o2)cc(OC)c1OC	·	·	·	·	·	-7
O=C(CNc1cccc([N+](=O)[O-])c1)N/N=C/c1ccc(F)cc1	-5%	?	-5	-16%	-7	-63*
Cc1ccc(Nc2nnc(SCC(=O)Nc3ccccc3[N+](=O)[O-])s2)cc1	-1%	-15%	13	10µM*	9	3
CC(C)(C)n1c(O)c2ccc(C(=O)N=NC(=O)c3ccccc3)cc2c1O	-15%	-2%	33	87%	27*	-3
Cc1cc(C(=O)N/N=C/c2ccccc2Br)no1	20%	73%	60*	0%	36*	1
Cc1occc1C(=O)N(C)CC1CCCN(CCc2ccc(Cl)cc2)C1 (stereo not drawn)	·	·	·	·	·	-16
CN(Cc1nc(-c2ccccc2)no1)C(=O)c1ccco1	11%	38%	13	-3%	12	-8
Cc1cccc(N2CCN(C(=O)CN3C(=O)NC(C)(C4CC4)C3=O)CC2)c1C (stereo not drawn)	-2%	?	·	30%	·	-1
CCOC(=O)C(NC(=O)c1cccc(Cl)c1)(Nc1sc2c(c1C(N)=O)CCC2)C(F)(F)F (stereo not drawn)	13µM*	?	-9	?	-3	-27
O=C(COc1ccc(Cl)cc1)NC1CCSC1=O (stereo not drawn)	21%	23%	53*	13%	19*	-2
Nc1nccc(-c2ccc(-n3cccc3)cc2)n1	4%	274%	53*	115%	23*	-6
CC(=O)c1cccc(NC(=O)C2Cc3c(-c4ccco4)ccnc3O2)c1 (stereo not drawn)	·	·	·	·	·	-62*
Cc1c(C(=O)OCc2ccccc2)[nH]c2c1C(=O)CC(c1ccc(C(C)(C)C)cc1)C2 (stereo not drawn)	·	·	·	·	·	-5
COC(=O)c1ccc(NC(=S)Nc2ccccc2)cc1	-3%	29%	-33	14%	8	-19
Cc1c(C(=O)NCCCN2CCOCC2)oc2c1C1(CCC2)SCCS1	-11%	-12%	+	-3%	7	14
